Laboratory results from paper PMC13494018.
Values without a mark were called inactive. The rule behind the calls is not given here.

Target: CD276, Q5ZPR3
Sequence (Q5ZPR3 whole entry): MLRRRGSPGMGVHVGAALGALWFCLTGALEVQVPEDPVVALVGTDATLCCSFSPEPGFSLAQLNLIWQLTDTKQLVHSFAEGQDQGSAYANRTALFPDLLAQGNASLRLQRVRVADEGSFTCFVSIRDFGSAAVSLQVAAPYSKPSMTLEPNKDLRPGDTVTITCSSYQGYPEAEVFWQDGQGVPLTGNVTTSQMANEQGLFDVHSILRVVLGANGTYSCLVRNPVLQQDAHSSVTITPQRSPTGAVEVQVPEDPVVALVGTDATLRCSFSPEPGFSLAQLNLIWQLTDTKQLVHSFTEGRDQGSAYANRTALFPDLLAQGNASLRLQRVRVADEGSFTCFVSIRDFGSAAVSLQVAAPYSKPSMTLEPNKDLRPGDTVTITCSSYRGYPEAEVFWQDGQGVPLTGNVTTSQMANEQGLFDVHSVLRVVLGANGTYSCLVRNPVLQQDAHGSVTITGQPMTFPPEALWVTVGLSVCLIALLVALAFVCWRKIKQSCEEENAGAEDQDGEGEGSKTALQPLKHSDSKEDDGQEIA

Row | Binder | binding in a display sort
1 | design_623_6e2e8b1f-5d9a-4413-9869-27a184816b12_532_dldesign_0_cycle1_af2pred (protein) AAVAAAIAAGEAAIKTVEALTKQAKTATPEERKAIAEQLRAAAVTLMNAAVASSPAYSPKFGAAAVEALQAAAEAG | not found
2 | design_623_6e2e8b1f-5d9a-4413-9869-27a184816b12_1541_dldesign_0_cycle1_af2pred (protein) DFFEKALKAAKAALKKAEEALEKGKEDLAAAKAAVHQAQAAYVLASGLAVAAEAAGADPKVAKEAKELAEKAKELMEQGKKLAAKLA | not found
3 | design_623_6e2e8b1f-5d9a-4413-9869-27a184816b12_1410_dldesign_0_cycle1_af2pred (protein) SEELRERARELREEAERAEREAREAAERGDAERVREQLRRLSRLAAEAARLANQATAAGDEETAAEANEALARAVEAMERAQEWAE | not found
4 | design_623_6e2e8b1f-5d9a-4413-9869-27a184816b12_873_dldesign_0_cycle1_af2pred (protein) SENVKKAKALAAKSKELLEKAKKGDAETAQKALKEISKLANELAKLATSSPAADQAATNAALAVAVEAAEEASKIAREKKA | not found
5 | design_623_6e2e8b1f-5d9a-4413-9869-27a184816b12_1249_dldesign_0_cycle1_af2pred (protein) AEAAKAAALEVLALAQEYYDQAKKNAAKIAPEKLKKADEAYAKALAALAAGDYGLAAHYAMLAYSYSSTGLQEA | not found
6 | design_623_6e2e8b1f-5d9a-4413-9869-27a184816b12_681_dldesign_0_cycle1_af2pred (protein) MEEIKEKAKELAETVEAIGEELAKFGLETGNENAITAGVNTAKHVAKYAERLSPEAGKIAEKTKEKVEKLGKKAKAEIAA | not found
7 | design_623_6e2e8b1f-5d9a-4413-9869-27a184816b12_2159_dldesign_0_cycle1_af2pred (protein) AAAAAAKVAEAAAKAMLRTAKAILKESKASGGAKAPDALAAAEVALALADDLERQGGDPKTAEKLKKEAKAVAAEAKKVAA | not found
8 | design_623_6e2e8b1f-5d9a-4413-9869-27a184816b12_1572_dldesign_0_cycle1_af2pred (protein) KAEEVVKIVREAAREAKKDPEKAKEYANRALGALLDLAKAGSQEAALVASQGAAKIAKKITSGASAEEIAKALEEAAKKVEEAAKKE | not found
9 | design_623_6e2e8b1f-5d9a-4413-9869-27a184816b12_1352_dldesign_0_cycle1_af2pred (protein) AAEARKAEAVARAKAAAQNAKLVAEGAGEAFAAEAAEVAALAKQAATSTAEEAEKLAEQAAAKTVAMTRAAIALHAAA | not found
10 | design_623_6e2e8b1f-5d9a-4413-9869-27a184816b12_569_dldesign_0_cycle1_af2pred (protein) NAAAQATVAAIVKQLRKRAEEEAGNPEIAKALKDGAEAVKEAGKKGIGAAVETLKETYAKVAELRAAQAAA | not found
11 | design_623_6e2e8b1f-5d9a-4413-9869-27a184816b12_1704_dldesign_0_cycle1_af2pred (protein) MEEALTEAFRAVAEMNRLAEEARKANPEAAEKAEEARREMSRLAIEAARSDAETAAELAKKIKEILEKTKKVVEELA | not found
12 | design_623_6e2e8b1f-5d9a-4413-9869-27a184816b12_1921_dldesign_0_cycle1_af2pred (protein) SSVAAFLAAAAQAVKAAAEQGNLAAAAAFLRAAALASDPEAGKKLEALAKAAEAATAEEGKAIAKEGAKLLKELAEEVEAK | not found
13 | design_623_6e2e8b1f-5d9a-4413-9869-27a184816b12_1798_dldesign_0_cycle1_af2pred (protein) AAAEEKTKAYEIALETAKLLTAAAALADELAATNPEAAALAAQARQLNVDLNKTAIAGELTLELAEEYLKKAKEIAARVKALAKAA | not found
14 | design_623_6e2e8b1f-5d9a-4413-9869-27a184816b12_824_dldesign_0_cycle1_af2pred (protein) MEEKIKEAEKLYLEGLKAAGAAHAAIVKGDVAAAKKALEKLKEIAEKLKELGKESEEAKKIAENAEKLYEVTKAAVDAAAAA | not found
15 | design_623_6e2e8b1f-5d9a-4413-9869-27a184816b12_2025_dldesign_0_cycle1_af2pred (protein) GEERLLAAINEGARAILEVTAPESDAQRNAVVHAFILGMVRGPEQGLADLAAAAAALSPEVAKAAVEEATKIIERYLA | not found
16 | design_623_6e2e8b1f-5d9a-4413-9869-27a184816b12_1750_dldesign_0_cycle1_af2pred (protein) DLLEQARIAANSTVALKKTTKEILAKSTPESAEKVAEVAVELAKQAKELGKKAGTKEAKELAKKAEKAAKEAVEAVKKAKA | not found
17 | design_623_6e2e8b1f-5d9a-4413-9869-27a184816b12_1571_dldesign_0_cycle1_af2pred (protein) GEEAKKLAEEGDKLAEQGKAATPQEGLALLLEAAKKYSEAARLYREAGNEEEAAKAEAKLQEVNAQLNAAAKAAIAA | not found
18 | design_623_6e2e8b1f-5d9a-4413-9869-27a184816b12_1170_dldesign_0_cycle1_af2pred (protein) MSQAVLNTAKIAIETAGRSSPEEAKKLVEQAVDIASSASDENKKELVKYAKELAKKDPSSKEFYEAAAKKIEATL | not found
19 | design_623_6e2e8b1f-5d9a-4413-9869-27a184816b12_997_dldesign_0_cycle1_af2pred (protein) EGEKLWKEAKALTDQAKALAAQAQATTDAAQAKQYAIEAAAATTEAMRLASEAARLLGPEKQEEANRLVQEATQALVAATQAAQALA | not found

Row | Binder | binding in a display sort
20 | design_623_6e2e8b1f-5d9a-4413-9869-27a184816b12_1445_dldesign_0_cycle1_af2pred (protein) EEAVLERIRALGEEGAALFQAAIKAAVAGDVAAAEALLKAGREKFEEAIALGEATSPRARELAEEVRRRMEAGEKIAQLAIEGAKA | not found
21 | design_623_6e2e8b1f-5d9a-4413-9869-27a184816b12_1434_dldesign_0_cycle1_af2pred (protein) DAAAKELRERATALAGRTLLALARDPAEGERTLEEAVKELEALGKESGLEELAKEEAARLRAQYEAFRAVAEA | not found
22 | design_623_6e2e8b1f-5d9a-4413-9869-27a184816b12_1663_dldesign_0_cycle1_af2pred (protein) GLEEFEKIVREAAEKVIENAGDPEKQREIVLEAAKKAEEAGYSATVGAGAINARVRAEGTPEAAAIAAEVYQELRDKERA | not found
23 | design_623_6e2e8b1f-5d9a-4413-9869-27a184816b12_1942_dldesign_0_cycle1_af2pred (protein) AAAAATVAANAALAMAKKALEIAERAKKAGEEAPELAQSALQALDVAEALIAYATAISAAADAATKAKLAEAKKVVKEAREIAEKVIK | not found
24 | design_623_6e2e8b1f-5d9a-4413-9869-27a184816b12_1758_dldesign_0_cycle1_af2pred (protein) AEKVKELAKKAEELAKKAEKAAKESLAKAEKYAAKADELAREVNREAQKVATSGEAGEALLKALEAQAKARKALAEAKAKAEA | not found
25 | design_623_6e2e8b1f-5d9a-4413-9869-27a184816b12_262_dldesign_0_cycle1_af2pred (protein) GAAEARAQAEKTFAEAIEVGKEALKEAEKLKEKDKEKAEKYIKKINELLHELFRAMALSMTDPEAGLKAIEEQLKKLKEVLKEIKE | not found
26 | design_623_6e2e8b1f-5d9a-4413-9869-27a184816b12_287_dldesign_0_cycle1_af2pred (protein) AAAAKAALAAAKAKADEVAKYAEEVDPELGKEIKAKQADLTKAAQDGLAISPALAKGAANMLAAYAESAKKKAEKLAKEK | not found
27 | design_623_6e2e8b1f-5d9a-4413-9869-27a184816b12_1575_dldesign_0_cycle1_af2pred (protein) NAGQAVADALRAATEAERAAAAVDPALAAQARALLAKAMQAAVAGDDAEAIAYAAEVRALRDEVLARAAA | not found
28 | design_623_6e2e8b1f-5d9a-4413-9869-27a184816b12_1355_dldesign_0_cycle1_af2pred (protein) AVAQQALATAQRNLERAKEYAKAGDVKAATAFATTAITLAQAVAATDPALAPQAQAIIDQAQAVIEEAKA | not found
29 | design_623_6e2e8b1f-5d9a-4413-9869-27a184816b12_1293_dldesign_0_cycle1_af2pred (protein) DAIRARAAEVKERAERLLEEGKRLPEIEEQVREMAESAKALADDALAAAATDPAQARLALAAAEALVRSLELLVERAKEEA | not found
30 | design_623_6e2e8b1f-5d9a-4413-9869-27a184816b12_1303_dldesign_0_cycle1_af2pred (protein) AAAQADALTARGKELYAEGKKKYKEGKKEEAAKLFFEAANDYMRAASLYSKVDPAQAVAALEQMEKAIEEYKKAKE | not found
31 | design_623_6e2e8b1f-5d9a-4413-9869-27a184816b12_2057_dldesign_0_cycle1_af2pred (protein) MEVIEKLKEYGQQAIDILTGLAKAQPAVKDVAEPAAQEVREATKKAVERGEKEGEEAAKKEYEKVHALANAALARVSKLAAA | not found
32 | design_623_6e2e8b1f-5d9a-4413-9869-27a184816b12_1349_dldesign_0_cycle1_af2pred (protein) DRLREIAAALAKEVAEATGADPATTEKLAELLAAVLEANQQGPEAFAAAYSKLVDFTVSTGSDALLAKAGAAVSRGLRALG | not found
33 | design_623_6e2e8b1f-5d9a-4413-9869-27a184816b12_1242_dldesign_0_cycle1_af2pred (protein) AAARRTALGLQRGASVIAYAKEVGVPEAGRRAGLLVVLALAGGAALGAAAAAAAEALAEELAAAGYPGFGTFVRGILRAARAEAA | not found
34 | design_623_6e2e8b1f-5d9a-4413-9869-27a184816b12_1669_dldesign_0_cycle1_af2pred (protein) SSALQTVKGYLALGKVAATAIRSGKVELGKELAEAAIKGALEAGKEHPEVAEEAEKAAEEIRKITEEALEEVEEA | not found
35 | design_623_6e2e8b1f-5d9a-4413-9869-27a184816b12_254_dldesign_0_cycle1_af2pred (protein) DDLTQAQIALAAAQALIKNAKAVLEDKSASEETLKSAAEAMEVAIQLAKQAEKLAKKADPELAKKAKEVKKEAEKVKKELEKKI | not found
36 | design_623_6e2e8b1f-5d9a-4413-9869-27a184816b12_258_dldesign_0_cycle1_af2pred (protein) ASEAAAQTITRGVAELRERFADLSPEALAALAAAQQAALLAAIQGDFEAAAAEVVRGAEAVGAISPHTEEIRALGRATAERILALA | not found
37 | design_623_6e2e8b1f-5d9a-4413-9869-27a184816b12_890_dldesign_0_cycle1_af2pred (protein) SPAARLMEATYRRLEEALEKLERAEELSPEEVLEAARLAEANARFARLAGRQAAAEEGTAEAAEAAAKAEALAEEAEEKAREARERLE | not found
38 | design_623_6e2e8b1f-5d9a-4413-9869-27a184816b12_1233_dldesign_0_cycle1_af2pred (protein) DAATQAKVKELAEKALNGTPEEAYKATAEAFKISEQAGMEVLAAAAKGKPENAHAALSAYAAGLVAAKKAA | not found
